This is an account of results in PubChem BioAssay AID1851 (National Center for Advancing Translational Sciences (NCATS), 2009).

The structures appear in SMILES notation. In all, about 16,000 compounds went through this assay and about 5,100 (32%) were called active. Inconclusive results (about 25%) are left out. The list shows a part of the results. Unmarked numbers belong to inactive results. The call rests on the fitted dose curve; in most records, active means well fitted curve in the direction sought with a large enough effect; inconclusive means small, poorly fitted or top-dose-only effect, or effect the other way; inactive means no such curve, though single readings can be large or run the other way.
On the % scale 0 is the no-effect control and ±100 the full control effect.

In this assay the target is Cytochrome P450 3A4 (Homo sapiens) (UniProt P08684). As to the kind of experiment: Cytochrome panel assay with activity outcomes. Particulars: recombinant CYP, pro-luciferin dealkylation, luminescence, p450-cyp3a4; series mostly up to 57.1 µM.
Sequence of Cytochrome P450 3A4 (Homo sapiens) (P08684 whole entry, looked up): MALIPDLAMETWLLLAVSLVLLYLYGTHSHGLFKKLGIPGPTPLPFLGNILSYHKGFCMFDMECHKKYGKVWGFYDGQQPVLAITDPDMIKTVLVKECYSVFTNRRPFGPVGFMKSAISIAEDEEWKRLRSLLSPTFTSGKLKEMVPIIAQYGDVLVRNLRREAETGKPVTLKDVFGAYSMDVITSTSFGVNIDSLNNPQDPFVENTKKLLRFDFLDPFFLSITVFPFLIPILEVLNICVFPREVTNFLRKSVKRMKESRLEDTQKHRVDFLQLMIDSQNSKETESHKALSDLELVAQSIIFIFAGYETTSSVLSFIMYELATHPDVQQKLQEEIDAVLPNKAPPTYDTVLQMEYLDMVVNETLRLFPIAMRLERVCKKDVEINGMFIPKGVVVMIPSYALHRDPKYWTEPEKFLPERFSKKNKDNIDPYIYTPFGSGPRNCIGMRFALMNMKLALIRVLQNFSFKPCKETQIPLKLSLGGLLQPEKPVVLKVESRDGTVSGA
As to `C[N+]1(CCCC[N+]2(C)CCCCCCC2)CCCCCCC1`, the activity, negative = inhibition was 6.39% [at 11.4 µM]. Regarding `CCCCC1=NN2C(=N)CC(=O)N=C2S1`, the AC50 entry is “inactive”. The same measure, in the same setting: next, `Cn1c(=O)c2cc(S(=O)(=O)NCCC(=O)N3CC=C(c4ccccc4)CC3)ccc2n(C)c1=O`: 10 µM (active). For the compound `Cc1ccccc1-c1ccc2ncnc(N(C)C)c2c1`, the AC50 was 3.16 µM (active). The same measure, in the same setting: next, `COc1ccc(S(=O)(=O)N2CCC(N3CCCCC3)CC2)cc1`: “inactive”; `CCCN1C(=O)/C(=C/c2ccc(C)s2)SC1=Nc1ccc(OC)cc1`: 14.1 µM (active); `O=c1c(-c2ccccc2)nc2cncnc2n1C1CC1`: “inactive”. Same read-out and setting: the same measure for `COc1ccccc1N1CCN(CCCCNC(=O)c2ccc3ccccc3c2)CC1`: “inactive”; for `COc1cc(O)oc1C=Nc1ccc(Cl)cc1`: 15.8 µM (active); for `Cc1nnc(N(C)C(=O)c2ccccn2)s1`: “inactive”. Still for that read-out and setting: the same measure for `COC(=O)N1CCC[C@@]2(CCN(C(=O)Nc3ccccc3)C2)C1`: “inactive”.

Take `Cc1ccc(-n2c3c(c(=O)[nH]c2=O)C(C(F)(F)F)(C(F)(F)F)NC(=O)N3)cc1`: the activity, negative = inhibition is -3.33% [at 2.29 µM].

On to `COC(=O)\C(C(C)=O)=C(/C=C/C=C/C=C/N(C)C)N(C)C`, for which the activity, negative = inhibition was 1.83% [at 2.29 µM].

On to `COCCNc1ncnc2ccc(-c3cccnc3)cc12`, for which the AC50 was 10 µM (active). Still for that read-out and setting: the same measure for `CN(C)c1ccc(-c2cc(N(C)Cc3ccco3)ncn2)cc1`: 12.6 µM (active); for `COc1ccc(S(=O)(=O)NC2(C(F)(F)F)N=C3SCCN3C2=O)cc1` (stereo not given): “inactive”; for `NC[C@@H]1O[C@H](O[C@@H]2[C@H](O[C@@H]3O[C@H](CO)[C@@H](COC[C@H]4O[C@@H](CN)[C@@H](O)[C@@H](O)[C@@H]4N)[C@@H]3O)[C@@H](O)[C@@H](N)C[C@H]2N)[C@@H](N)[C@H](O)[C@@H]1O`: “inactive”. On the same count and under the same terms, next, `CC(C)(C)c1ccc(OC(=O)Cn2c(C(F)(F)F)nc3ccccc32)cc1`: “inactive”; `O=C(OCc1nnc(-c2ccccc2)o1)c1ccc2c(c1)OCCO2`: 20 µM (active). On the same count and under the same terms, the same measure for `N[C@@H](C(=O)O)c1ccc(O)c(C(=O)O)c1`: “inactive”; for `Fc1ccc(Nc2ccnc(-c3ccoc3)n2)cc1`: 7.94 µM (active). For the compound `O=c1cnc2cnc(Oc3ccccc3)nc2n1C1CC1`, the AC50 result is “inactive”. Consider `CN1CCC(=C2c3ccccc3C=Cc3ccccc32)CC1`, for which the AC50 result was “inactive”. `O=C(COC(=O)c1cccnc1Nc1cccc(C(F)(F)F)c1)NCc1ccc2c(c1)OCO2`: the AC50 is 0.501 µM (active).

With `COC(=O)C/C=C\[C@@H](C)[C@@H](/C=N\O[C@@H](C)c1cc(-c2c(C)cc(C)cc2C)no1)OC`, the activity, negative = inhibition is -76.7% [at 11.4 µM].

With `Cn1c(CN2CCCCC2)nc2cc(NC(=O)c3ccc(Cl)cc3)ccc21`, the AC50 was 15.8 µM (active). The same measure, in the same setting: next, `CC(=O)N[C@H](c1ccccc1)[C@@]1(C)C[C@@H]1[C@@H](C)C(=O)Nc1ccc2ccccc2c1`: 7.94 µM (active).

Turning to `COCCn1c(=O)c(-c2cc(F)cc(F)c2)nc2cnc(Oc3ccc(OC)cc3)nc21`, the AC50 was 3.16 µM (active). With `COc1ccc(/C(C)=N/NC(=O)c2ccc(CSc3cccc4cccnc34)cc2)cc1OC`, the AC50 is 3.16 µM (active). Same read-out and setting: the same measure for `O=C(NNc1cccc(Cl)n1)Nc1ccccc1Cl`: 12.6 µM (active). Still for that read-out and setting: next, `C[N+]1(CC(=O)OCCCc2ccccc2)CCOCC1`: “inactive”; `O=C1/C(=N\O)Cc2ccccc21`: “inactive”. For `O=C(N/N=C/C1C(c2ccccc2)C1(Cl)Cl)c1cccc(Br)c1` (stereo not given), the AC50 is 12.6 µM (active). With `CCN(/C=N/c1sc2c(c1C#N)CCCCC2)CC`, the activity, negative = inhibition is -17.6% [at 2.29 µM]. Regarding `CCCCNC(=S)NNC(=O)c1sccc1C`, the activity, negative = inhibition is 1.58% [at 2.29 µM].

`Cc1sc2ccccc2[n+]1CCC(=O)O`: the activity, negative = inhibition was -6.82% [at 11.4 µM].

As for `COc1ccc(CNc2ncncc2-c2cccc(NS(C)(=O)=O)c2)c(OC)c1`, the concentration at half-maximal activity (AC50) was 0.251 µM (active). The same measure, in the same setting: the same measure for `O=C1C=C(c2cccs2)CC(c2cccs2)C1n1cnc([N+](=O)[O-])c1` (stereo not given): “inactive”; for `Cc1ccccc1Cn1cc(NC(=O)CSc2nc3c(c(C(F)(F)F)n2)CCc2ccccc2-3)cn1`: 5.01 µM (active); for `COc1cc(OC)nc(NC(C)=O)n1`: “inactive”. Turning to `NCCc1nc(-c2nc(C(=O)O)cs2)cs1`, the activity, negative = inhibition was -14.8% [at 11.4 µM].

With `COc1n[nH]c2nncnc12`, the AC50 entry was “inactive”. Turning to `Oc1cc(CN2COc3ccccc32)c(O)cc1CNC1CCCCC1`, the activity, negative = inhibition is -5.1% [at 11.4 µM].

As to `CC1CN(C(=O)COc2ncnc3ccccc23)CC(C)O1` (stereo not given), the AC50 result is “inactive”. Same read-out and setting: next, `Cn1cccc1C(=O)N1CCC[C@@]2(CCN(c3ccccc3)C2)C1`: 10 µM (active).

For the compound `Cc1ccccc1OCC(=O)OC1CCN(C)CC1`, the AC50 result was “inactive”. Same read-out and setting: the same measure for `COc1ccc(C(=O)N2CCC3(CCN(Cc4ccncc4)CC3)CC2)cc1`: 15.8 µM (active).

For the compound `Nc1c(-c2ccccc2)cnn1-c1cccc([N+](=O)[O-])c1`, the AC50 is 14.1 µM (active). Consider `O=c1c(-c2nnc(SCc3ccc(Cl)c(Cl)c3)o2)cccn1Cc1ccccc1`, for which the AC50 is 20 µM (active). On the same count and under the same terms, the same measure for `O=c1c(Oc2ccccc2Br)c(C(F)(F)F)oc2c(CN3CCCC3)c(O)ccc12`: “inactive”; for `CCOC(=O)c1nc(N)sc1C(=O)OCC`: “inactive”; for `CC(=O)NCCNc1nc(-c2ccc3c(c2)OCO3)nc2ccccc12`: 3.98 µM (active). On the same count and under the same terms, next, `Cc1nc2c(C)cccn2c1/C(O)=C1\C(=O)C(=O)N(CCN2CCOCC2)C1c1cccs1` (stereo not given): “inactive”; `Cn1c(=O)c(C(=O)CN2CCOCC2)c(N)n(Cc2ccccc2)c1=O`: “inactive”; `O=S(=O)(c1ccccc1)N1CCC2(CCCN(Cc3nccs3)C2)CC1`: 3.16 µM (active). Turning to `COc1cnc(NS(=O)(=O)c2ccc(N)cc2)nc1`, the AC50 entry is “inactive”.

For `Cc1c(NC(=S)N/N=C/c2ccc(O)cc2)c(=O)n(-c2ccccc2)n1C`, the AC50 result is “inactive”. Turning to `Cc1ccc(S(=O)(=O)N[C@H](CN)C(=O)O)cc1`, the activity, negative = inhibition is -20.1% [at 11.4 µM].

On to `CN1CCN(c2ncc3nc(-c4cccc(C#N)c4)c(=O)n(CCC#N)c3n2)CC1`, for which the AC50 result is “inactive”. The same measure, in the same setting: next, `COc1ncc2nc(-c3ccc(Cl)cc3)c(=O)n(C)c2n1`: 25.1 µM (active). Turning to `N/N=C1/CC(=O)NC(=O)N1`, the activity, negative = inhibition was -21.1% [at 11.4 µM]. Turning to `COc1cc(C(=O)NC(=S)Nc2ccc(Cl)c(C(=O)O)c2)cc(OC)c1OC`, the activity, negative = inhibition is -9.66% [at 11.4 µM].

Consider `CCc1ccc(N2C(=O)c3ccc4c5c(ccc(c35)C2=O)CC4)cc1`, for which the AC50 entry was “inactive”. Turning to `O=C(NN=C1C2CC3CC(C2)CC1C3)c1ccncc1`, the AC50 is 25.1 µM (active). Same read-out and setting: next, `O=c1ccn(-c2cccc(C(F)(F)F)c2)nc1-c1ccn(-c2ccccc2F)n1`: 10 µM (active); `COc1cccc(-c2nccc(NCc3ccccc3OC)n2)c1`: 2.51 µM (active). For the compound `O=C(O)c1ccccc1C(=O)NNc1ccc(Cl)cc1`, the AC50 was 7.94 µM (active). Regarding `O=C(NCc1ccccc1)C(c1cccs1)N(Cc1cccs1)C(=O)c1cnccn1` (stereo not given), the AC50 is 0.891 µM (active). With `COc1ccccc1CN1CC[C@@]2(CCCN(S(=O)(=O)c3ccccc3)C2)C1`, the AC50 was 10 µM (active). Same read-out and setting: next, `COc1ccccc1CNC(=O)c1cc2c(C)nn(Cc3ccc(F)cc3)c2s1`: 2.82 µM (active). Take `CCOC(=O)c1cnn(-c2nc(-c3ccc(F)cc3)cs2)c1C(F)(F)F`: the AC50 result is “inactive”. On the same count and under the same terms, next, `Cc1cc(C)cc(-n2nnnc2SCC(=O)Nc2nc(-c3ccc(Cl)cc3)cs2)c1`: 3.98 µM (active); `CN(C)c1ccc(-c2nc(N(C)Cc3ccco3)c3ccccc3n2)cc1`: 10 µM (active); `FC(F)(F)c1ccccc1-c1nc(NC2CCNCC2)c2ccccc2n1`: “inactive”.

As to `CN(Cc1ccco1)c1ncncc1-c1ccccc1C(F)(F)F`, the AC50 is 1.26 µM (active).

In the case of `COc1ccc2[nH]cc(CCNc3ncncc3-c3cccc(NS(C)(=O)=O)c3)c2c1`, the AC50 was 0.398 µM (active). Same read-out and setting: the same measure for `Cc1cccc(CNc2cc(-c3c(C)noc3C)ncn2)c1`: 5.01 µM (active); for `CC(C)CN1CCC2(CC1)CCN(C(=O)c1csnn1)CC2`: “inactive”; for `COc1ccccc1-c1nc(NCc2cccs2)c2ccccc2n1`: 12.6 µM (active).

Turning to `Cn1ncc2c(NCCc3ccccc3)nc(Cl)nc21`, the AC50 is 2 µM (active). As for `COc1ccc(C=O)cc1COc1ccc(C)cc1[N+](=O)[O-]`, the AC50 entry is “inactive”. With `O=[N+]([O-])c1ccccc1N=Nc1c(O)[nH]c2ccc(S(=O)(=O)O)cc12`, the activity, negative = inhibition was -6.01% [at 11.4 µM]. As for `COC(=O)Cn1cc(/C=N/NC(=O)c2ccc(C#N)cc2F)c2ccccc21`, the activity, negative = inhibition is -10.5% [at 2.29 µM]. For the compound `CC(C)NC(=O)N1CCC2(CC1)CCN(C(=O)c1cccn1C)CC2`, the AC50 entry was “inactive”. With `COc1ccc(S(=O)(=O)Nc2ccc(S(=O)(=O)N3CCCCC3)cc2)cc1C`, the activity, negative = inhibition is -19.1% [at 2.29 µM].

`CCCCOc1ccc(S(=O)(=O)Nc2cccnc2)cc1`: the AC50 is 2.51 µM (active). With `O=C(c1cc(C(F)(F)F)cc(C(F)(F)F)c1)N1CCC[C@@]2(CCN(Cc3ccccc3)C2)C1`, the AC50 was 5.01 µM (active).

Regarding `Fc1ccc(Cn2c(SCc3ccc(F)c(C(F)(F)F)c3)nnc2C(F)(F)F)cc1`, the concentration at half-maximal activity (AC50) was 20 µM (active). The same measure, in the same setting: the same measure for `OC(CNCc1ccc(F)cc1)(c1ccc(F)cc1)c1ccc(F)cc1`: 2 µM (active). As for `O=C(O)c1ccc(C(=O)O)c(C(=O)O)c1.[NH-][C@@H]1CCCC[C@@H]1[NH-].[Pt]`, the activity, negative = inhibition is 18.9% [at 11.4 µM]. Regarding `COC(=O)Cn1c(C(=O)N2CCCC2)cc2c1C[C@H]1CN(C(=O)c3ccccc3)[C@@](Cc3ccc(F)cc3)(C(=O)OC)[C@@H]21`, the AC50 was 3.16 µM (active). Still for that read-out and setting: next, `CCN(CC)C(=O)CSc1nnc(C2CCCCC2)o1`: “inactive”; `COc1ccc(-n2cnnc2)cc1`: “inactive”.

Turning to `CCOC(=O)CSCC(NC(=O)OC(C)(C)C)C(=O)OCC` (stereo not given), the AC50 result is “inactive”. Same read-out and setting: next, `CN(Cc1ccco1)C(=O)C1CCC(=O)N1Cc1ccc(F)cc1` (stereo not given): “inactive”. On the same count and under the same terms, next, `O=S(=O)(NCc1cc(-c2ccccc2Cl)no1)c1ccccc1`: “inactive”; `CCSC(=N)N`: “inactive”. Still for that read-out and setting: the same measure for `N#CC1=C(SCC(N)=O)NC2=C(C(=O)c3ccccc32)C1c1ccc(Cl)cc1` (stereo not given): 10 µM (active). Turning to `OCCNc1nc(NCCC2=CCCCC2)nc(N2CCOCC2)n1`, the AC50 entry was “inactive”. Still for that read-out and setting: next, `Cc1ccc(-n2ccc(=O)c(-c3ccnc(SCc4cccc(Cl)c4)n3)n2)cc1`: 8.91 µM (active).
